PubChem BioAssay (NCATS)
Inconclusive results are not listed. Where a call stands in place of a potency, no number is given. The source made the active and inactive calls. Calls come from the whole dose curve; as a rule, active = well fitted inhibition curve with a large enough effect; inconclusive = small, poorly fitted or top-dose-only effect; inactive = flat fitted curve, though single readings scatter.

biological target: Calcium and integrin-binding protein 1 (Homo sapiens) (UniProt Q99828); assay: Primary qHTS for Identification of Calcium Integrin Binding Protein 1 (CIB1) Competitor (AID 1508620); settings: CIB1-GST / FITC-alphaIIb peptide fluorescence polarization; series mostly up to 114 µM; note: top concentration of the series differs between compounds
Sequence (Q99828 whole entry, looked up): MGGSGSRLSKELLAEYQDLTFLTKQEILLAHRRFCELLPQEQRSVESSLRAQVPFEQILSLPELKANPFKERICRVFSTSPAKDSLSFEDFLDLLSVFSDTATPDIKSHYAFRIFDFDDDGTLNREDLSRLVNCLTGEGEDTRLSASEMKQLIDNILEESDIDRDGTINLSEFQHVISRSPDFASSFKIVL
How it was run: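 Fluorescence polarization competition: GST-tagged CIB1 (1 uM final) preincubated with compound 15 min at room temperature, then FITC-labelled alphaIIb peptide (100 nM final) added. After 15 min at room temperature, polarization read at Ex 480/Em 540.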

| SMILES | Potency |
| --- | --- |
| COc1cccc(CN2C(=O)c3ccccc3NC2c2ccc(OC)c(COc3ccc(NC(C)=O)cc3)c2)c1 (configuration not stated) | inactive |
| COc1ccc(C(=O)O)cc1COc1ccc(NC(C)=O)cc1 | inactive |
| Cc1cnc(-c2ccccc2C(C)C)nc1NCC1CCN(C)CC1 | inactive |
| CCc1cccc(CC)c1OCc1cc(C2Nc3ccccc3C(=O)N2Cc2ccco2)ccc1OC (configuration not stated) | inactive |
| Cc1cc(C)nc(NC(=S)N2CCN(c3cc(Cl)cc(Cl)n3)CC2)c1 | inactive |
| COc1cnccc1-c1nc(Nc2ccc(F)c(F)c2)c2ccccc2n1 | inactive |
| O=S(=O)(Nc1ccc(-c2ccccc2)cc1)c1ccc(NCc2ccc(Br)cc2O)cc1 | inactive |
| Fc1ccccc1-c1ccc(Nc2nc(-c3ccncc3)nc3ccccc23)cc1F | inactive |
| CC(C)c1ccccc1-c1ncc(N)c(NCc2ccc(-c3cccnc3)cc2)n1 | inactive |
| O=C(Nc1ccc(Cl)c(C(F)(F)F)c1)Nc1cccc(-c2ccncc2)n1 | inactive |
| O=C(/C=C/c1ccc(OC(F)(F)F)cc1)Nc1cccc([S+](=O)([O-])Nc2ccccc2F)c1 | inactive |
| O=C(Nc1ccc(Cl)c(Cl)c1)Nc1ccnc(-c2ccncc2)n1 | inactive |
| O=C1CCCC2=C1C(c1[nH]ncc1Cl)N=C(Nc1ccccn1)N2 (configuration not stated) | inactive |
| COC(=O)C1CCc2sc(NC(=O)Cc3ccccc3)c(C(=O)Nc3ccc(Cl)cc3)c21 (configuration not stated) | inactive |
| Cc1ccc(NCc2ccc(O)c3ncccc23)c(F)c1 | inactive |
| COc1ccc(S(=O)(=O)Nc2ccc(C)c(C)c2)cc1 | inactive |
| c1nc(NCc2ccoc2)c2cc(-c3ccc4c(c3)OCO4)ccc2n1 | inactive |
